Bfl-1 A1 inh = inhibitors of the anti-apoptotic protein A1, read as caspase activation; AID 2462; 0.066% of 330,000 active; caspase activation, % (no concentration beside the values); MEF A1-2A-BIM cells, Caspase-Glo 3/7 luminescence, 3 h; percent of clofoctol response, vehicle zero;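 active = over half of replicate activation scores above 10%, or exactly half above 10 with the replicate mean above 10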
SUMO Mot1 rescue = blocks SUMOylation pathway, rescuing yeast Mot1-301 growth; S. cerevisiae Mot1-301 growth rescue, ATP luminescence, 38.5C; percent above DMSO median, 100 means doubled; growth rescue, % at 18.8 µM; 1% of 320,000 active; AID 2716;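 active = every valid replicate shows activation above 250% relative to neutral control wells; inactive = the rest, any valid replicate at or below 250%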
ALR H2O2 inh = blocks human ALR sulfhydryl oxidase activity; 3.8% of 290,000 active; AID 485317; purified ALR, DTT oxidation, H2O2 HRP-luminol luminescence; inhibition, % (no concentration beside the values);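 active = mean replicate inhibition above about 79%, with every replicate also reaching it, limit read from the data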
AHR activator = human AHR activation. AHR-responsive luciferase reporter cells, luminescence. 2.5% of 320,000 active. P35869. activation, % at 5 µM; in the data active = activation above about 47%
Target sequence (P35869 whole entry, looked up): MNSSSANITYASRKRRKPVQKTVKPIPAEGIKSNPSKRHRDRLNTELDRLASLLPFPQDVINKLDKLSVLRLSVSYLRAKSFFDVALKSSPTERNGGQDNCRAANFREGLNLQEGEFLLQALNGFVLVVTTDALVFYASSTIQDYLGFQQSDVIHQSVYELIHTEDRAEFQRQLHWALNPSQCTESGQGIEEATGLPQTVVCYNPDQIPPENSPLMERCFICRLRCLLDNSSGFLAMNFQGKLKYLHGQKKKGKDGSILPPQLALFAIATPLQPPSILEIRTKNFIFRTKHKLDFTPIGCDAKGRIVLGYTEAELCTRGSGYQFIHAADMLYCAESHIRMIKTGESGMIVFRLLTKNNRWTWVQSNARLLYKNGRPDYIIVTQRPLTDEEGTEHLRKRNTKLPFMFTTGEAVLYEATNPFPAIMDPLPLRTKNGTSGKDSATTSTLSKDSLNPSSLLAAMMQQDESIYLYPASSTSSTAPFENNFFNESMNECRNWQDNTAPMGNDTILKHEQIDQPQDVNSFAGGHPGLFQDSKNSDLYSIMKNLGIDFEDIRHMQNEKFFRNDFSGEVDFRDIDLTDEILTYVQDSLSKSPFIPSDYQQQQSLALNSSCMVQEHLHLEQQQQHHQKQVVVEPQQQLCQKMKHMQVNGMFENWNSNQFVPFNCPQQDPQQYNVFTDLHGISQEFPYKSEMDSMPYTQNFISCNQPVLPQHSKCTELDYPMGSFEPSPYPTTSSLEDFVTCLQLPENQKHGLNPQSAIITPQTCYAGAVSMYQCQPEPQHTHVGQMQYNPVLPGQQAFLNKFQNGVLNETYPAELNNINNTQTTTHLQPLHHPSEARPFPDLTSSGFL
Efflux pump inh = blocks antifungal efflux pumps in multiplex yeast assay; S. cerevisiae Candida pump triplex, Nile Red efflux; inhibition, % at 10 µM; 0.44% of 330,000 active; AID 485275;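 active = plate passing quality check with inhibition over a set limit, or well fluorescence over plate mean plus 4 SD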;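 note: Nile Red retained in pooled yeast measured as flow cytometry median fluorescence; higher means more Nile Red kept so more efflux inhibition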
VLA-4 inh = inhibition in a human VLA-4 binding assay; P13612; VLA-4 expressing cells, ligand binding flow cytometry; inhibition, % (about 7 µM as worked out from the volumes in the protocol); 0.2% of 330,000 active; in the data active = inhibition above about 50%
A number is an active result; - = inactive; ? = inconclusive; . = no result shown. In the library only some 7.2% were active in any assay of this set; here they are far more common.

SMILES | Bfl-1 A1 inh | SUMO Mot1 rescue | ALR H2O2 inh | AHR activator | Efflux pump inh | VLA-4 inh
O=C(O)[C@H]1CCCN1C(=O)c1ccccc1N1C(=O)[C@@H]2Cc3c([nH]c4ccccc34)C(c3cccc(Cl)c3)N2C1=O (some centres undefined) | - | - | . | - | - | -
COc1ccc(Cn2c(SCC#N)nc3ccc(N4CCOCC4)cc3c2=O)cc1 | - | - | - | - | - | -
CCc1onc(C)c1C(=O)Nc1ccc2c(c1)OCO2 | - | - | . | 58.1 | - | -
O=C(c1ccccc1)c1ccc(C(=O)N2CCN(c3ccc(O)cc3)CC2)cc1 | - | - | 99.4 | - | - | -
CC(C)OC(=O)/C(=C/c1ccc(Br)cc1)NC(=O)c1ccco1 | - | - | - | - | - | -
CCOc1cc(-c2nc3ccccn3c2NCC2CCCO2)ccc1O (centres undefined) | - | - | - | - | - | -
CCONc1ncnc2nonc12 | - | - | - | - | - | -
Cc1ccc(S(=O)(=O)NNC(=S)NC(=O)c2ccc([N+](=O)[O-])cc2)cc1 | - | - | 93.0 | - | - | -
Cc1nnc(SCC(=O)c2cc(C)n(C3CC3)c2C)s1 | - | - | - | - | - | -
O=C(CCN1CCN(c2ccccc2)CC1)NNC(=O)c1cccc2ccccc12 | - | - | 99 | - | - | -
CN(C(=O)CSc1nnc(-c2ccccc2)n1C)C1CCS(=O)(=O)C1 (centres undefined) | - | - | - | - | - | -
CCOCC(=O)Nc1c(C(=O)Nc2ccccc2OC)oc2ccccc12 | - | - | - | 73 | - | -
CCOc1ccccc1NC(=O)c1oc2ccccc2c1NC(=O)C1CCCO1 (centres undefined) | - | - | - | 49 | - | -
O=C(N/N=C\c1cn[nH]c1-c1ccccc1)c1cccs1 | - | - | - | - | - | -
CCC(C(=O)NCc1cccnc1)n1nc(C)n2c(cc3occc32)c1=O (centres undefined) | - | - | - | - | - | -
Cc1oc(-c2ccccc2Cl)nc1CS(=O)(=O)CC(=O)NCCN1CCOCC1 | - | - | 93.4 | - | - | -
Cc1ccc(NC(=O)CSc2nnc(-c3cccs3)o2)cc1S(=O)(=O)N(C)C | - | - | - | 55.7 | - | -
O=C(Nc1cccnc1)c1ccccc1-c1ccccc1 | - | - | - | - | - | -
COC(=O)CCC/C=C1/SCC(NC(=O)c2ccccc2)C1O (centres undefined) | - | - | 97 | - | - | -
COC(=O)Nc1ccc2c(c1)Nc1ccccc1CC2 | - | - | 98 | - | - | -
Clc1ccc(-c2nnc3sc(-c4ccc(Br)o4)nn23)cc1 | - | - | - | 61 | - | -
C/C(=N\Nc1ccc(Cl)c(C(=O)O)c1)c1cc2ccccc2o1 | - | - | 99 | - | - | -
COc1cc(/C=N/NC(=O)Cn2cnc3ccccc3c2=O)ccc1O | - | - | 84 | - | - | -
CC12CCC(C(=O)Nc3ccc(Br)cn3)(OC1=O)C2(C)C (centres undefined) | - | - | - | - | - | -
CSc1nc2c(c(=O)[nH]1)CCCC2 | - | - | - | - | - | -
SMILES | Bfl-1 A1 inh | SUMO Mot1 rescue | ALR H2O2 inh | AHR activator | Efflux pump inh | VLA-4 inh
O=C(CCc1nc2ccccc2c(=O)[nH]1)N1CCCc2ccccc21 | - | - | - | - | - | -
Cc1cccc(Nc2nc(-c3ccc(O)c(O)c3)cs2)n1 | - | - | 99 | - | - | -
O=C(O)[C@@H]1CCCN1C(=O)c1ccccc1N1C(=O)[C@@H]2Cc3c([nH]c4ccccc34)C(c3cccc(Cl)c3)N2C1=O (some centres undefined) | - | - | 97 | - | - | -
S=c1[nH]nc(COc2ccc(Cl)cc2)n1-c1ccc(Cl)cc1 | - | - | 84.9 | - | - | -
Cc1ccsc1C1NC(=O)c2ccccc2N1 (centres undefined) | - | - | - | - | - | -
CCN(CC)CCC(C)OC(c1ccccc1)c1ccccc1 (centres undefined) | - | - | - | - | - | -
O=C(CCCc1c[nH]c2ccccc12)NCc1ccccc1C(F)(F)F | - | - | - | - | - | -
COc1ccc(-c2ccc(-c3noc(-c4ccccc4C)n3)c(OC)n2)cc1 | - | - | - | - | - | -
Oc1ccc(N2Cc3ccccc3C2)cc1 | - | - | 84 | - | - | -
CC1(C)OC(=O)C(=Cc2ccc(-c3ccc(S(N)(=O)=O)cc3)o2)C(=O)O1 | 6.1 | - | ? | - | - | -
COc1cc(C(=S)N2CCOCC2)cc(OC)c1OS(=O)(=O)c1ccc(C)cc1 | - | - | - | - | - | -
COC(=O)c1cc(NC(=O)CN(c2ccc3c(c2)OCO3)S(C)(=O)=O)ccc1Cl | - | - | - | - | - | -
C=CCN(Cc1ccc(Cl)s1)C(=O)c1ccc(F)c(S(=O)(=O)N2CCOCC2)c1 | - | - | - | - | - | -
COc1ccc(Cl)cc1NC(=O)CN(C)C(=O)c1cccc2cccnc12 | - | - | - | - | - | -
O=C(CSc1nc(=O)n(CCN2CCOCC2)c2c1CCC2)Nc1ccc(OC(F)(F)F)cc1 | - | - | 96.9 | - | - | -
CN(C)c1cc(-c2ccc(Cl)cc2)oc(=O)c1Cl | - | - | . | 56 | - | -
CC(C)CC(=O)NC(=S)Nc1nc(-c2ccc(Cl)cc2)cs1 | - | - | - | - | - | -
CSc1ccc(S(=O)(=O)NC2CC2)cc1 | - | - | . | - | - | -
Cc1cc(C(=O)COC(=O)Cc2ccc(Cl)cc2)c(C)n1C | - | - | - | - | - | -
Fc1ccc(CN(Cc2ccccc2)C(c2cccs2)c2nnnn2C2CCCCC2)cc1 (centres undefined) | - | - | - | - | - | -
Cn1nnnc1SCc1ccc(C(=O)Nc2nccs2)cc1 | - | - | 99 | - | - | -
CC(=O)c1cccc2c(O)c(C3=Nc4ccccc4C3=O)[nH]c12 | - | - | - | 61 | - | -
Cc1ccc(C(=O)Nc2cc3[nH]c(=O)oc3cc2C)cc1 | - | 303 | - | - | - | -
O=C(O)c1ccccc1CSc1nc2ccccc2[nH]1 | - | - | . | - | - | -
CCN(CC)C(=O)C1CCC(CNS(=O)(=O)c2cccc3nsnc23)CC1 (centres undefined) | . | . | - | - | - | -
SMILES | Bfl-1 A1 inh | SUMO Mot1 rescue | ALR H2O2 inh | AHR activator | Efflux pump inh | VLA-4 inh
CCOc1ccc(CNC(=O)CCCn2nc(C)c3c(C)n(-c4ccc(C)cc4)nc3c2=O)cc1 | - | - | - | - | - | -
Nc1nc(CCl)nc(Nc2ccccc2)n1 | - | - | 87 | - | - | -
CCOC(=O)/C(C#N)=C(C)/C=C1\Sc2ccccc2N1CC | - | - | - | - | - | -
CCCCN(CC)CCCNC(=O)c1cc2c(-c3ccc(OC)c(OC)c3)nn(C)c2s1 | - | - | - | - | - | -
Oc1ccc(-c2csc(Nc3ccccn3)n2)cc1O | - | - | 98 | - | - | -
C=CCn1c(=S)[nH]c2scc(-c3ccc(C)o3)c2c1=O | - | - | 98 | - | - | -
COC(=O)[C@@H](N)Cc1ccc(O)c(O)c1 | - | - | 98 | - | - | -
